Measurements as given in the supplement of paper PMC3334620.
Over roughly 33,000 sequences, “E-score (-0.5 to 0.5)” has its median near -0.013; the highest 2% begin near 0.3. What follows is part of a selection rich in the highest values, with near analogues and random picks from the rest.

Each sequence was assayed against T1, Msn1 (UniProt P22148) (assay: PBM E-score (8-mer binding enrichment) (E-score (-0.5 to 0.5)); higher = stronger / more preferred TF binding). Settings: protein concentration: 200 nM; construct: GST-full length.
T1 sequence: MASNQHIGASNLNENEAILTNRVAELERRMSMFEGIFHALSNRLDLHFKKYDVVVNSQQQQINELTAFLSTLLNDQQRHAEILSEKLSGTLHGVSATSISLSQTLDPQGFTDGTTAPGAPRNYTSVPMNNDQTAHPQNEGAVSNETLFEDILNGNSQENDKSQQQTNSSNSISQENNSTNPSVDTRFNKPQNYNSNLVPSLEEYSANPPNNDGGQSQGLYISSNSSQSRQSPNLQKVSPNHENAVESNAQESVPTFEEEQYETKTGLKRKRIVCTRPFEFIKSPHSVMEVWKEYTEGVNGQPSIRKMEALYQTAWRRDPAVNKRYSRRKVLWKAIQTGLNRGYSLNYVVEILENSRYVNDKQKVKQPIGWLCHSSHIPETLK
Experimental: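 Universal 'all 10-mer' protein binding microarrays (Agilent AMADID 015681) probed with GST-tagged S. cerevisiae TFs (full-length or DBD) made by in vitro transcription/translation (PURExpress), about 100-200 nM. Bound TF was detected with fluorescent anti-GST. Each ungapped 8-mer (which stands for itself and its reverse complement) is scored by the PBM enrichment score (E-score), a modified Wilcoxon-Mann-Whitney statistic from -0.5 to +0.5, computed with the Universal PBM Analysis Suite. Scale: above 0.35 generally sequence-specific binding.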

| Sequence | PBM E-score |
| --- | --- |
| CGATGACA | 0.314 |
| AAGGAGAT | -0.164 |
| ATCCCACG | -0.0996 |
| AGGACTAG | 0.273 |
| GGTGTCTA | 0.0447 |
| CCTGTCCC | 0.282 |
| ACAAAACC | 0.239 |
| AAGTACAC | 0.192 |
| ACAACGGA | 0.304 |
| GGATTGGA | 0.0131 |
| ATCCGGAC | 0.297 |
| TGGGACAA | 0.471 |
| CAGGTAAC | -0.0911 |
| TATGGGGA | 0.123 |
| AGGTCCAG | 0.0683 |
| CCTGCGGA | 0.00937 |
| GGATGTTA | -0.0664 |
| AGTATTGG | -0.0788 |
| TAAGGACA | 0.481 |
| TCTGGAAA | -0.0457 |
| GACCGTGA | -0.0454 |
| TATGGACA | 0.476 |

| Sequence | PBM E-score |
| --- | --- |
| CAATTGAG | -0.0282 |
| GAGAGACA | 0.246 |
| GACCATTA | 0.0825 |
| ACATGGAT | 0.162 |
| AAAGACAT | 0.387 |
| GCAGACAC | 0.203 |
| AACTAATA | 0.326 |
| CTTACTGC | -0.143 |
| CGACCGCG | -0.0918 |
| CTATTAAA | 0.179 |
| TCTAGCAA | 0.0862 |
| ACATATTA | 0.351 |
| CGAAGCAC | 0.0622 |
| AATCTGGT | 0.0578 |
| AAATTGTC | 0.449 |
| AATTCCTC | -0.0412 |
| ATTTTGTC | 0.468 |
| CAATTTCC | 0.0903 |
| GATTGTCA | 0.245 |
| AACATAAC | 0.0281 |
| ACATGTTA | 0.199 |
| CCTGTCCG | 0.117 |

| Sequence | PBM E-score |
| --- | --- |
| TAGACAGA | 0.177 |
| CTGGTCGC | -0.0171 |
| GTACCTGA | 0.149 |
| CAACCATC | -0.177 |
| AGGACATG | 0.484 |
| GGAACGAA | 0.0279 |
| CTCCTAAC | -0.278 |
| CGTCTAAA | -0.0424 |
| CAGCACAG | 0.00522 |
| TAAGATAA | 0.0274 |
| GACTGCAA | -0.16 |
| ATTACTGG | -0.119 |
| ACAAAAAC | 0.319 |
| CGTGGACA | 0.408 |
| CCGTGAGG | -0.283 |
| ACGGTTAA | -0.117 |
| CCATACCA | 0.0887 |
| AGATTGTA | 0.091 |
| GATGGACC | 0.0221 |
| CAATTGTG | -0.00904 |
| AGCGTAGG | -0.267 |
| AATTTAAT | 0.298 |

| Sequence | PBM E-score |
| --- | --- |
| AAGGTACA | 0.166 |
| GGGGTGCA | -0.0694 |
| GGTCTGAA | 0.0803 |
| AAACATGT | 0.17 |
| CGTAGCTA | -0.123 |
| CCGGACAA | 0.452 |
| AAAATTAA | 0.187 |
| AGCTTTCC | -0.198 |
| ATTTTGTG | 0.144 |
| GACAGACC | 0.0373 |
| ATCTTTGG | -0.0763 |
| CTGTCAAA | 0.0466 |
| CCTGCCAA | -0.125 |
| CACATGTG | -0.149 |
| GGGACAGA | 0.262 |
| AGGACAAG | 0.472 |
| ACATTTTA | 0.377 |
| CTTGTCGC | 0.166 |
| GTCGTCTA | -0.00305 |
| GTCCTAGA | 0.342 |
